Hits are enriched below; roughly 6.3% of the tested compounds scored in any of these assays.
S2 tox = reduces viability in counter-screen for ATXN expression inhibitors; S2 cells (HEK-293 line with an ATXN2-luciferase reporter) viability, CellTiter-Fluor protease fluorescence, 24 h; Potency, µM (series often up to 56.7 µM), actives largely listed as cytotoxic; hit rate 0.49% among 400,000; AID 651635; also: nearly all actives have a fitted effect of over 40% in size
HepG2 tox-1 = counter-screen for TGF-b inhibitors: cytotoxicity in HepG2 cells; HepG2 CAGA-GFP viability, ATP luminescence, 18 h; Potency, µM (top dose mostly 46.1 µM), most hits filed as cytotoxic; hit rate 0.76% among 410,000
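CellTiter-Glo luminescence gave cytotoxicity after 18 hours at 37 degrees C. The cells were HepG2 CAGA-GFP in 1% FBS DMEM, stimulated with 500 pg/mL TGF-beta after compound addition. %Activity was normalised to no-cell wells (complete cell-killing) and DMSO (no toxicity), and curves were fitted and classified.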
TGFb inhibitor = TGF-b pathway inhibition | HepG2 CAGA-GFP TGF-b/SMAD3 reporter, GFP fluorescence, 18 h; TGF-beta stimulated, 500 pg/mL final | Potency, µM (top dose mostly 46.1 µM), usual class: inhibitors | hit rate 1.2% among 410,000; also: nearly all actives have a fitted effect of over 65% in size
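First, reporter cells (HEPG2 CAGA-GFP) rested 2 h at 37 degrees C. Next, compounds were pinned in and TGF-beta added to 500 pg/mL final. After 18 h, GFP was imaged per cell and summed per well.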
VP16 counter = Gal4-VP16 reporter inhibition counter-screen. Drosophila S2 Gal4-VP16 UAS-luciferase, luminescence, 20 h. Potency, µM (doses to about 53.6 µM), usual class: inhibitors. hit rate 3.5% among 310,000;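 also: Gal4-VP16 expression switched on by copper sulfate through the metallothionein promoter; nearly all actives have a fitted effect of over 50% in size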
RORgamma inh = blocks mouse ROR gamma transcriptional activity; P51450; Drosophila S2 Gal4-RORgamma UAS-luciferase reporter, 20 h; Potency, µM (top dose mostly 53.6 µM), hits mostly inhibitors; hit rate 5.4% among 310,000; also: nearly all actives have a fitted effect of over 60% in size
Target sequence (P51450 whole entry, looked up, the tested form may be a part): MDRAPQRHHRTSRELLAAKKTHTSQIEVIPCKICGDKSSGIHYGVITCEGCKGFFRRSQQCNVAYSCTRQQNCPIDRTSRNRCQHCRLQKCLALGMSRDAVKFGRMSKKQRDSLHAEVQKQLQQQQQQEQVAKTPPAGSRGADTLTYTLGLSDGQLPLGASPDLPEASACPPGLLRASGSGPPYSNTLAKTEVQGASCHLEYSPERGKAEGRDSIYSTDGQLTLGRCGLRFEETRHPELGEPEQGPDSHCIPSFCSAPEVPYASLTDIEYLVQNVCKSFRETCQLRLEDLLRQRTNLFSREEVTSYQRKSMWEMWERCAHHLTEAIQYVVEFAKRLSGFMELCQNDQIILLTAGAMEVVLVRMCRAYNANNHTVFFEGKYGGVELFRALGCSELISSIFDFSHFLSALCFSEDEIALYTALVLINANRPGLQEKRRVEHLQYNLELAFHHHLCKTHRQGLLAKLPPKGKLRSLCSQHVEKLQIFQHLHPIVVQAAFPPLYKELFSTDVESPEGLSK
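ROR gamma transcriptional activity was tracked as Gal4-UAS luciferase output in stably transfected Drosophila Schneider cells, with compound added 1 hr before 700 uM copper sulfate induction and a 20 hr ambient-temperature incubation.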
ATXN2 expr inh = inhibitors of ATXN2 expression | Potency, µM (doses to about 57 µM), actives largely listed as inhibitors | HEK-293 ATXN2-luciferase reporter, luminescence, 24 h | hit rate 0.72% among 360,000; also: nearly all actives have a fitted effect of over 55% in size
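qHTS (up to 57 uM final) was run with 24 h compound exposure of reporter cells at 37 °C. Each well was multiplexed: SteadyGlo luminescence measured ATXN2-luciferase expression after a fluorogenic Gly-Phe-AFC viability readout (25 uM final).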
TGFb confirm = confirmation of TGF-b signaling inhibitors in HepG2 reporter cells. AID 720534. shares compounds with TGFb inhibitor. hit rate 63% among 1,600. HepG2 CAGA-GFP TGF-b reporter, GFP fluorescence, 18 h; cells stimulated with TGF-beta, 500 pg/mL. Potency, µM (titrated, usually from 46.1 µM), actives largely listed as inhibitors; also: nearly all actives have a fitted effect of over 65% in size
HepG2 tox-2 = toxic to HepG2 cells in TGF-b counterscreen | shares compounds with TGFb inhibitor | HepG2 CAGA-GFP viability, ATP luminescence, 18 h; cells stimulated with TGF-beta, 500 pg/mL | Potency, µM (titrated, usually from 46.1 µM), most hits filed as inhibitors | hit rate 27% among 1,600 | AID 720535; also: nearly all actives have a fitted effect of over 70% in size
TGFb CCL64 inh = blocks TGF-b signaling in CCL64 reporter cells. CCL64 CAGA-GFP reporter, TGF-b stimulated, GFP fluorescence, 18 h. Potency, µM (top dose mostly 46.1 µM), most hits filed as inhibitors. shares compounds with TGFb inhibitor. hit rate 41% among 1,600. AID 720536; also: nearly all actives have a fitted effect of over 65% in size
COP TGFb inh = validation of TGF-b inhibitors in HepG2 COP promoter reporter; HepG2 COP-GFP TGF-b reporter, GFP fluorescence, 18 h; cells stimulated by added recombinant TGF-beta; Potency, µM (doses to about 46.1 µM), most hits filed as inhibitors; hit rate 3% among 1,600; shares compounds with TGFb inhibitor; AID 720537; also: nearly all actives have a fitted effect of over 70% in size
Hits are given with their value; - = inactive; ? = inconclusive; . = not tested or not shown; [ ] = another dose, or the depositor's remark. Calls follow the shape of the dose curve; as a rule, active = well fitted curve in the direction sought with a large enough effect; inconclusive = small, poorly fitted or top-dose-only effect, or another doubt; inactive = no such curve, though single readings can be large; an effect the other way counts as inactive or inconclusive.

SMILES | S2 tox | HepG2 tox-1 | TGFb inhibitor | VP16 counter | RORgamma inh | ATXN2 expr inh | TGFb confirm | HepG2 tox-2 | TGFb CCL64 inh | COP TGFb inh
CCSc1ccc([C@@H]2[C@@H]3C(=O)N(CC)C(=O)[C@@H]3[C@]3(C(=O)OC)CCCN23)cc1 | - | - | ? | . | . | - | ? | - | - | -
Cc1c(C(=O)N(C)CC2CCCN(C)C2)cnn1-c1nccc(-c2ccco2)n1 (configuration not stated) | - | . | . | . | . | . | . | . | . | .
Cc1c(C(=O)N(C)C2CCOC2)sc2ncnc(NCC3(c4ccccc4)CCOCC3)c12 (configuration not stated) | - | . | . | . | . | . | . | . | . | .
CN(C)/C=N/c1nc2c(ncn2C2CC(O)C(CO)O2)c(=O)[nH]1 (configuration not stated) | . | - | - | . | . | . | . | . | . | .
CC(C)CCCCCCCCCCCCC(=O)NCC(=O)NC1C(C)OC(Nc2ncnc3nc[nH]c23)C(O)C1O (configuration not stated) | ? | - | 0.35µM | . | . | ? | 1µM | ? | 0.52µM | -
O=C(NCC1CC1)c1ccc(Nc2nc3ccc(Br)cc3[nH]2)cc1 | ? | - | 10µM | - | - | - | ? | ? | ? | -
CC(C)c1ccc(CN2CCN(C(=O)CSc3nnnn3C3CC3)CC2)cc1 | - | - | ? | . | . | - | - | - | - | -
COc1ccc(OC)c(NC(=O)C2(C)CCN2C(=O)Cc2ccc(Cl)cc2Cl)c1 (configuration not stated) | - | - | - | . | . | - | . | . | . | .
O=C(N/N=C1\CCSc2ccc(F)cc21)c1cccnc1 | - | - | - | - | - | - | . | . | . | .
COc1ccccc1-c1nc2cc(C(=O)NC[C@H]3CCc4ccccc4O3)cc(NC(C)=O)c2n1C | - | . | . | . | . | . | . | . | . | .
COc1cc(C2c3c(oc4ccccc4c3=O)C(=O)N2c2ccccn2)cc(OC)c1OC (configuration not stated) | . | - | - | . | . | . | . | . | . | .
CCN(C(=O)CSc1nc(-c2ccc(C(C)C)cc2)no1)c1cccc(C)c1 | - | - | - | . | . | - | . | . | . | .
CCc1ccc(OCC(=O)Nc2ccc(-c3cc4ccccc4oc3=O)c(OC)c2)cc1 | ? | - | ? | - | ? | - | ? | - | - | -
CCC1(C2CCN(Cc3cccc4ccccc34)CC2)NC(=O)N(Cc2ccc3c(c2)OCO3)C1=O (configuration not stated) | - | . | . | . | . | . | . | . | . | .
COc1cc(SC)ccc1C(=O)N1CCC(Cc2ccccc2)CC1 | . | . | . | - | - | . | . | . | . | .
COc1cccc(OC)c1C(=O)NC(=S)Nc1ccc2c(c1)Cc1ccccc1-2 | - | - | - | - | ? | - | . | . | . | .
CCCCCOC(=O)c1[nH]c2c(c1C)C(=O)CC(c1ccco1)C2 (configuration not stated) | ? | - | 0.79µM | - | ? | - | 1.2µM | - | 0.23µM | -
COc1ccc(-c2csc(NC(=O)c3ccccc3NS(=O)(=O)c3ccc(F)c(F)c3)n2)cc1 | ? | - | 1.78µM | 3.98µM | 5.62µM | 7.08µM | 2.31µM | 1.46µM | 1.84µM | -
O=C(Nc1cccc([N+](=O)[O-])c1)c1cc2ccccc2cc1O | ? | - | 4µM | 4.5µM | 5µM | ? | 6.5µM | 4.1µM | 4.6µM | -
Cc1ccc(-c2ccc(SCC(=O)Nc3ccc4c(c3)OCCO4)nn2)cc1 | ? | - | 3.16µM | - | - | - | 20.6µM | - | - | -
COc1cc(OC)cc(C(=O)Nc2cccc(-c3cn4ccsc4n3)c2)c1 | . | - | - | . | . | . | . | . | . | .
CN(C)c1ccc(CNC(=O)C2CCN(S(=O)(=O)c3ccc4[nH]c(=O)ccc4c3)CC2)cc1 | - | - | - | . | . | - | . | . | . | .
C(=C\c1ccccc1)/C=N/Nc1nc(N2CCOCC2)nc(N2CCOCC2)n1 | ? | - | - | - | - | - | . | . | . | .
Cc1n[nH]c(=S)n1/N=C/c1ccc(-c2ccccc2[N+](=O)[O-])o1 | - | - | - | ? | ? | - | . | . | . | .
CCc1nc(Nc2ccncc2)c2oc3ccccc3c2n1 | ? | - | ? | - | - | ? | 12µM | ? | ? | -
SMILES | S2 tox | HepG2 tox-1 | TGFb inhibitor | VP16 counter | RORgamma inh | ATXN2 expr inh | TGFb confirm | HepG2 tox-2 | TGFb CCL64 inh | COP TGFb inh
Oc1ccc(C[C@H]2CN([C@@H](Cc3ccc(O)cc3)CN3CCC[C@@H]3CN3C(=S)NC[C@@H]3Cc3ccccc3)C(=S)N2CC2CCCCCC2)cc1 | 8.91µM | - | 10µM | . | . | 10µM | 23.1µM | ? | 8.2µM | -
O=C(CCNc1ccc(Br)cc1)c1cccc([N+](=O)[O-])c1 | - | - | 13µM | - | ? | - | 18µM | - | - | -
Fc1ccc(C(c2nnc(-c3ccccc3)o2)N2CCN(c3ccccc3)CC2)c(Cl)c1 (configuration not stated) | - | - | ? | . | . | - | . | . | . | .
Cc1ccc(NCc2ccc([N+](=O)[O-])s2)cc1 | ? | - | ? | - | - | - | . | . | . | .
CC(C)(C)c1ccc(S(=O)(=O)N2CCC(c3nc4ccc(Cl)cc4[nH]3)CC2)cc1 | - | - | 20µM | - | ? | ? | 16.4µM | ? | ? | -
Cc1cccc(CCN2C(Nc3ccccc3)=NC[C@@H]2CC(C)C)c1 | ? | - | 6.3µM | . | . | ? | 5.2µM | ? | ? | -
COc1ccc(C2=NNC(=Nc3cc(S(=O)(=O)N(C)C)ccc3C)SC2)c(OC)c1 | ? | - | ? | - | - | . | ? | ? | ? | -
Oc1ccc(C[C@H]2CNC(=S)N2CC2CCCN2C[C@H](Cc2ccc(O)cc2)N2C[C@H](Cc3ccc(O)cc3)N(CC3CCCCC3)C2=S)cc1 (some centres not stated) | ? | - | 10µM | . | . | - | 5.17µM | 11.6µM | 5.8µM | ?
COc1ccc2c(c1OC)C(=O)OC2Nc1nc(-c2ccc(-c3ccccc3)cc2)cs1 (configuration not stated) | - | - | 7.1µM | - | - | - | 23µM | - | ? | -
C=C1C(=O)OC(CCCCCCCC)C1C(=O)O (configuration not stated) | . | . | . | - | - | - | . | . | . | .

Screens deposited in PubChem BioAssay by National Center for Advancing Translational Sciences (NCATS).
